Screens from PubChem.
SENP7 block: SENP7 protease inhibition. inhibition, % at 5 µM. Q9BQF6. recombinant SENP7, Z-RLRGG-aminoluciferin luminescence, 40 min. 330,000 compounds, 1.5% hits;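 active means inhibition above about 50% at the single test dose, limit read from the data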;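 further: plate controls were DMSO with enzyme for no effect and no enzyme buffer wells for full effect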
Target sequence (Q9BQF6 706-1050 limits assumed): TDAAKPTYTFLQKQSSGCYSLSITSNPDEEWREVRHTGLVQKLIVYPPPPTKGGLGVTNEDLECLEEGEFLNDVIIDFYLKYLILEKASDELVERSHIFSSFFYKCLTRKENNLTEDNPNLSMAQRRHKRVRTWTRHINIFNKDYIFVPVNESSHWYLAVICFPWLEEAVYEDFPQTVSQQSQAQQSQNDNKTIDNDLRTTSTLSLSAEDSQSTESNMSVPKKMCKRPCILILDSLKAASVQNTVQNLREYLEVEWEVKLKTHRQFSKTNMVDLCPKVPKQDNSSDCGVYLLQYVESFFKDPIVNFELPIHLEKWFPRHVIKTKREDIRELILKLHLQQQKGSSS
EBI2 block: EBI2 (human) antagonism; 360,000 compounds, 0.81% hits; inhibition, % at 5 µM; EBI2 beta-arrestin recruitment, luminescence, 7a,25-OHC stimulated; AID 651636; P32249; in the data active means inhibition above about 38%;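 further: enzyme fragment complementation signal reports receptor beta-arrestin coupling in cells; 0% = agonist plus DMSO wells and 100% = wells without agonist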
SENP8 block-1: inhibitors of human SENP8 protease; AID 602440; inhibition, % at 20 µM; recombinant SENP8, Nedd8 substrate fluorescence; 360,000 compounds, 0.64% hits; Q96LD8; in the data active means inhibition mostly above about 40%, no sharp cut-off; inactive means mostly below about 27%
Target sequence (Q96LD8 whole entry, looked up): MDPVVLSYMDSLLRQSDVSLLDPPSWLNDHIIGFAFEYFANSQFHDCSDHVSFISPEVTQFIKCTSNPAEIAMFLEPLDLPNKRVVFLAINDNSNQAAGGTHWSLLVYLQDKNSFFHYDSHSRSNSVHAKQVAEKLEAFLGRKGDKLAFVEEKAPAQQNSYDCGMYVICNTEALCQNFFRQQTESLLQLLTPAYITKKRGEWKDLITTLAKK
SENP8 block-2: inhibitors of human SENP8 protease | Q96LD8 | purified SENP8, Z-RLRGG-aminoluciferin cleavage, luminescence | inhibition, % at 10 µM | 330,000 compounds, 1.2% hits | AID 2540; in the data active means inhibition above about 50%
AHR activator: activates the human aryl hydrocarbon receptor; P35869; AHR-responsive luciferase reporter cells, luminescence; activation, % at 5 µM; 320,000 compounds, 2.5% hits; AID 2796; in the data active means activation above about 47%;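 further: 0% = vehicle wells and 100% = reference agonist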
SENP6 block: blocks the human protease SENP6 | Recombinant SENP6 catalytic domain, aminoluciferin luminescence | inhibition, % at 10 µM | 330,000 compounds, 1.8% hits | AID 2599;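 active means inhibition above about 50% at the single tested dose, limit read from the data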;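 further: plate controls were DMSO wells with enzyme for no effect and DMSO wells lacking enzyme for full effect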
AHR act confirm: confirmation of human aryl hydrocarbon receptor activators | activation, % at 9 µM | AID 2845 | shares compounds with AHR activator | human cells, AHR-responsive luciferase reporter, luminescence | 2,300 compounds, 87% hits; in the data active means activation above about 49%;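 further: HepG2 hepatoma cells carrying a DRE-driven firefly luciferase reporter; 0% = vehicle wells and 100% = reference agonist wells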
PXR counter: PXR activation, counter-screen for AHR activators; shares compounds with AHR activator; activation, % at 11.6 µM; 2,300 compounds, 88% hits; cell-based PXR reporter, luciferase luminescence; in the data active means activation above about 11%;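 further: human hepatoma DPX-2 cells expressing full-length human PXR; 0% = DMSO and 100% = reference agonist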
Starred values were filed as active, the others as inactive; i = inactive; x = no result given. Only some compounds are listed: those with a hit (about 5% of all), similar ones and a draw of the others.

SMILES	SENP7 block	EBI2 block	SENP8 block-1	SENP8 block-2	AHR activator	SENP6 block	AHR act confirm	PXR counter
Brc1cccc2sc(N3CCN(c4ccccc4)CC3)nc12	-8.1	2.5	10.5	-6.5	91.2*	-20.1	108.3*	18.5*
Cc1c(C(=O)Nc2ccc(Br)cc2)cnn1C	1.8	-7.3	12.5	-4.6	120.2*	-1.2	135.5*	22.6*
COCCNc1nc(NCCN2CCNC2=O)c2sc(-c3ccccc3)cc2n1	x	1.2	-408.5	x	x	x	x	x
C#Cc1ccc(C(=O)Nc2cc(C(N)=O)ccc2N2CCOCC2)cc1	11.0	-2.4	15.6	0.2	79.9*	1.3	71.8*	12.4*
CC(Oc1ccccc1)C(=O)Nc1nnc(S(=O)(=O)N(C)c2ccccc2)s1 (stereo unspecified)	-0.4	-4.5	2.1	6.5	1.1	14.5	x	x
CC1(C(=O)NS(=O)(=O)c2cccc(OC(F)F)c2)CCN1C(=O)CC(c1ccccc1)c1ccccc1 (stereo unspecified)	x	-0.9	22.9	x	x	x	x	x
O=c1c(Cc2ccccc2)c(O)ccn1C1CCCCCCC1	7.2	12.9	14.3	1.9	0.0	-4.4	x	x
CCn1cc(Br)c(C(=O)Nc2ccc(F)cc2F)n1	5.8	-6.7	14.9	-4.7	99.3*	4.5	130.2*	13.2*
Cc1csc(NC(=O)CCCNC(=O)c2ccc(Cl)cc2)n1	5.3	-9.5	10.2	-0.2	4.3	-1.1	x	x
O=C(N/N=C/c1cc(Br)cs1)c1c[nH]c2ccccc12	-2.0	7.9	-7.5	-1.4	91.3*	-17.0	144.9*	25.7*
Cc1ccc(-n2nc3ccc(N)cc3n2)cc1	34.0	6.6	-495.6	80.3*	88.4*	88.7*	76.0*	9.9
COc1ccccc1-c1sc2cc3c(cc2c1C#Cc1ccccn1)OCO3	4.2	1.1	i	5.8	103.9*	11.7	115.5*	176.3*
CCCS(=O)(=O)Nc1cccc(-c2nc3cccnc3s2)c1	0.0	-9.3	-41.2	-4.1	91.3*	12.1	99.1*	39.5*
CCOc1cc2nc(-c3ccc(OC)c(OC)c3)nc(NCCCN3CCOCC3)c2cc1OC	-2.9	0.4	-266.3	7.9	101.1*	-2.0	119.5*	17.5*
CC(=O)c1ccccc1NC(=O)c1ccc2c(c1)NC(=O)C(C)S2 (stereo unspecified)	22.8	12.2	-69.5	10.6	122.4*	46.1	143.1*	151.8*
COc1cc(/C=N/NC(=O)CCn2c3ccccc3c3ccccc32)cc(OC)c1OC	-4.7	-3.3	10.8	-9.1	13.2	-11.9	x	x
N#C/C(=C/c1ccccc1)c1nn(CCO)c(N)c1C#N	6.3	8.4	-175.4	6.4	119.9*	-2.3	90.7*	x
[O-][N+](=Cc1ccccc1)c1ccc(Cl)cc1	x	-3.5	22.8	x	x	x	x	x
c1ccc2c(c1)ncc1cccn12	5.9	-9.7	-289.4	4.0	11.2	19.2	x	x
O=C(N/N=C/c1ccc2cccc(OCc3ccccc3)c2n1)c1ccc(Cl)cc1	3.8	17.1	-342.1	-3.5	99.5*	-16.4	70.0*	12.7*
Cc1ccc(C(=O)Nc2ccc3c(c2)OCO3)cc1NC(=O)c1ccco1	10.4	-13.8	3.8	-0.7	122.0*	-11.1	86.1*	33.3*
COc1ccc(NC(=O)CCOc2ccc(C)cc2)c(OC)c1	-7.0	-10.4	8.1	-5.8	0.0	-23.2	x	x
Cc1cc2nn(-c3ccc(Cl)cc3)nc2cc1N	4.4	2.7	-289.2	9.1	80.5*	9.1	191.7*	23.7*
COc1cc2c(cc1OC)/C(=C/c1ccc(Br)cc1)C(=O)OC2	-7.7	10.5	-23.0	-10.7	84.8*	-14.0	60.1*	14.6*
COc1ccc(-n2nc([N+](=O)[O-])c(=NCCC3=CCCCC3)n2O)cc1	-13.7	0.1	27.7	-0.5	14.3	-16.1	x	x
SMILES	SENP7 block	EBI2 block	SENP8 block-1	SENP8 block-2	AHR activator	SENP6 block	AHR act confirm	PXR counter
O=C(Nc1cccc(Cl)c1)c1cccnn1	0.4	-6.5	14.3	4.9	109.2*	-9.7	82.2*	x
O=c1c2ccccc2nc(/C=C/c2cccc([N+](=O)[O-])c2)n1CCO	8.7	12.0	13.3	-3.0	105.9*	-0.1	68.9*	21.0*
CCOc1ncccc1C(=O)Nc1ccc2c(c1)OCO2	1.3	-0.8	11.7	0.7	110.1*	-1.5	129.7*	32.0*
CCOc1ncccc1C(=O)Nc1nnc(C2CC2)s1	4.3	7.2	-12.0	7.4	103.8*	-5.8	95.0*	35.8*
CCc1nn(C(C)C(=O)NCc2cccc(OC)c2)c(=O)c2cc3occc3n12 (stereo unspecified)	4.1	-11.8	-0.4	2.6	2.3	10.9	x	x
COc1ccccc1-c1sc2cc3c(cc2c1C#CC1(O)CCCCC1)OCO3	10.8	11.6	-477.1	5.8	103.3*	0.1	100.9*	313.9*
COc1ccc(-c2ccc3c(c2)C2CC3CCN2C(=O)C2CCCCC2)cc1 (stereo unspecified)	x	21.3	0.9	x	x	x	x	x
c1ccc(-c2nnc3n2N=C(c2ccc4c(c2)OCO4)CS3)nc1	8.0	5.7	7.8	-4.8	93.8*	2.7	23.1	12.9*
CCCN(CCC)Cc1cc(=O)oc2cc(C)cc(C)c12	x	-1.3	10.4	x	x	x	x	x
COc1ccccc1CC(=O)Nc1ccc2[nH]ncc2c1	7.0	-0.6	2.6	-9.7	5.5	-24.7	x	x
Cn1nc(C(=O)Nc2nc3ccccc3[nH]2)c2ccccc2c1=O	-0.5	-1.0	-66.4	0.8	98.0*	0.5	73.2*	18.7*
CCOc1ccc(C(=O)/C=C/c2ccccc2C(F)(F)F)cc1	7.7	13.7	3.7	-11.6	-1.8	-5.9	x	x
Clc1ccccc1Nc1nc(-c2ccncc2)nc2ccccc12	1.0	-13.1	-58.8	-10.3	14.8	-15.1	x	x
CC1(C(=O)Nc2ccc3ccccc3c2)CCC(=O)N1C1CCN(Cc2ccccc2)CC1 (stereo unspecified)	x	-4.8	14.1	x	x	x	x	x
O=C(NCCCCCCNC(=O)c1cncc(O)c1)c1cncc(O)c1	1.0	-7.6	-101.0	4.0	1.9	10.8	x	x
CCC1(c2ccc(Cl)cc2)NC(=S)N(c2ccccc2)N1 (stereo unspecified)	-2.3	1.3	0.5	-9.7	80.4*	-1.0	82.3*	12.0*
O=C1CCCc2c1oc1c2CCCC1	x	-4.2	16.3	x	x	x	x	x
CCCCCCC#Cc1ccc2c(c1)COc1c3ccccc3nn1-2	-5.7	20.7	9.9	-13.6	1.4	-14.7	x	x
O=C(Nc1ccn(Cc2ccccc2)n1)c1ccc2c(c1)OCO2	7.0	-8.8	-1.8	0.1	111.8*	-17.2	77.0*	42.5*
